In PubChem BioAssay AID743269 (The Scripps Research Institute Molecular Screening Center, 2014) one finds inhibition data, which are given here for 53 compounds.

Each structure is given as a SMILES string. The whole screen tested about 370,000 compounds, of which about 2,400 (0.65%) were called active. This excerpt belongs to a sample that is enriched for actives. Unmarked numbers belong to inactive results.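 The calls were made as follows: active = inhibition above the screen-wide mean plus 3 SD (cut at about 13% in these data); inactive = the rest.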

This assay concerns HIV-1 integrase (with human LEDGF/p75). Put plainly: blockers of LEDGF/p75-dependent integrase strand transfer – biochemical, TR-FRET, high throughput, primary screen (AID 743269).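 Also: signal is the Cy5 over europium emission ratio at 671 and 618 nm; 0% = plate median of compound wells.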 As to conditions: TR-FRET IN-LEDGF/p75 DNA integration, Eu/Cy5; at 3.7 µM; hits give high values.
`COC(=O)C[C@@H]1CC[C@@H]2[C@@H](COc3ccc(NC(=O)Nc4ccc(F)c(F)c4)cc3C(=O)N2C)O1`: the inhibition is 0.03%.
For `CCn1nc(C)c(CN2CCN(Cc3ccc(OC)c(C)c3C)C(CCO)C2)c1C` (stereo not drawn), the inhibition was 13.4% (active).
For `CCCCCCCCNS(=O)(=O)/C=C/c1cc(C)ccc1CNC(=O)OC(C)(C)C` the value was -0.25%; for `O=C(NC1CCCCN(Cc2ccc(Cl)cc2)C1=O)c1ccc(Br)cc1` (stereo not drawn), 2.38%; for `COC(=O)[C@@]12CCCCC3=C1N(CCC3)C(=O)[C@H]2CC(=O)NCc1cccc2ccccc12`, 0.3%.
As to `O=C(CN(C(=O)c1nsc(Cl)c1Cl)c1cccc(F)c1)NC1CCCC1`, the inhibition was -3.15%.
For `C=CCN1C(=O)[C@@H](CC(=O)N2CCN(C(=O)OCC)CC2)[C@]2(C(=O)OCC)CCCCC/C=C/12` the value was -0.68%.
In the case of `CCOC(=O)C1CCN(C(=O)C(C)(C)NC(=O)Nc2ccc(F)c(F)c2)CC1` it was 3.2%; in that of `Cc1cc(C(=O)N/N=C/c2ccc(O)c([N+](=O)[O-])c2)c(C)n1-c1ccc(F)cc1`, 18.1% (active).
For the compound `COc1ccc(CSc2nnc(SCC(=O)Nc3ccccc3C(F)(F)F)s2)cc1`, the inhibition is -4.35%.
For `Nn1c(SCC(=O)Nc2ccc(S(N)(=O)=O)cc2)nnc1-c1n[nH]c2c1CCC2` the value was 5.06%; for `O=C(OCC(=O)N1CCN(c2ccccc2)CC1)c1ccc([N+](=O)[O-])s1`, 16.4% (active).
For the compound `COc1ccc(Cn2ccc3ccc(-c4ccc5ccn(Cc6ccccc6C)c5c4)cc32)cc1`, the inhibition is -3.41%.
On to `CN(C)S(=O)(=O)c1cccc(C(=O)N/N=C\c2ccco2)c1`, for which the inhibition is -0.56%.
In the case of `O=S1(=O)c2c(cccc2N2CC[C@H](O)C2)O[C@@H]2CCN1C2` it was 1.21%.
For `Cc1ccc(-n2c(SCC(=O)Nc3ccc(S(=O)(=O)Nc4nccs4)cc3)nnc2-c2ccccn2)cc1` the value was -3.23%; for `CCN(C(=O)[C@@H](C1CC1)[C@@H](O)c1ccc2ccccc2c1)c1ccccc1`, -2.01%.
In the case of `CCCn1c(C)cc(/C=C(\C#N)C(=O)OCC(=O)Nc2cc(OC)c(OC)c(OC)c2)c1C` it was 4.46%; in that of `O=C(O)c1ccc(NN=CC2=C(N3CCOCC3)/C(=C/c3ccccc3)CC2)cc1`, 27.7% (active).
Turning to `COc1ccccc1/C=C/C1=NC(=C\N(C)C)/C(=O)O1`, the inhibition was -2.48%.
For `CCN(C(=O)COC(=O)CCC(=O)c1cccs1)C1CCCCC1` the value was 9.09%; for `COc1ccc(N2CCN(CCNS(=O)(=O)c3ccc(Cl)s3)CC2)cc1`, -1.84%; for `CCOc1c(Br)cc(/C=C2\C(=O)N(CCC#N)N=C2C)cc1OC`, 36% (active).
For `CC(C)(C)c1ccc(C(=O)Nc2cc(Cl)c(Br)cc2C(=O)O)cc1` the value was 5.86%; for `Cc1c(C)c2c(OCC(=O)N[C@@H](C(=O)O)c3ccccc3)cc3c(c2oc1=O)CCC(C)(C)O3`, -4.85%.
For `COc1ccc(Cn2cc(CN3[C@@H](CC(C)C)COc4cc(Br)ccc4S3(=O)=O)nn2)cc1` the value was 3.34%.
For the compound `Cc1cc(SCC(=O)NCCN2C(=O)CSC2=O)nc2ccccc12`, the inhibition was 24.8% (active).
Turning to `COCCCNC(=O)C[C@H]1C[C@@]2(C(=O)OC)C(=C[C@H](C(C)(C)C)O[C@@H]2C)N(Cc2ccc(Cl)cc2Cl)C1=O`, the inhibition is 2.76%.
In the case of `COc1ccc(-n2c(SCC(=O)Nc3ccc4c(c3)OCCO4)nnc2-c2ccc(Cl)cc2)cc1` it was 3.45%; in that of `CCOC(=O)[C@]12CCCC=C1N(Cc1ccc(OC)cc1)C(=O)[C@@H]2CC(=O)NCc1cccs1`, 0.74%; in that of `O=C(CSc1nc2ccccc2n1Cc1ccccc1Cl)N/N=C\c1c[nH]c2ccccc12`, 5.76%.
`O=C(CNS(=O)(=O)c1ccccc1F)N1CCN(c2ccccn2)CC1`: the inhibition was -3.63%.
As for `O=C(CSc1nnc(COc2ccccc2)n1-c1ccc(Cl)cc1)Nc1ccc2c(c1)OCO2`, the inhibition was -1.91%.
For `NS(=O)(=O)c1ccc(CCNC(=O)CN2C(=O)c3ccccc3S2(=O)=O)cc1` the value was 4.15%; for `COC(=O)[C@]12C[C@H](CC(=O)NCc3cccc4ccccc34)C(=O)N(CCc3ccc(OC)c(OC)c3)C1=C[C@H](C1CCCC1)O[C@@H]2C`, 3.8%; for `COc1ccccc1CCNC(=O)C1CCN(c2nc(C)cc(C)n2)CC1`, -0.51%.
Consider `Cn1c(SCc2nc3ccccc3s2)nnc1-c1ccc2c(c1)OCO2`, for which the inhibition was 14.7% (active).
In the case of `Cc1sc2ncnc(SCC(=O)Nc3ccc(CN4CCCC4)cc3)c2c1C` it was -2.64%.
For `Cc1cc(=O)oc2c3c(cc(OCC(=O)NCC(O)c4ccccc4)c12)OC(C)(C)CC3` (stereo not drawn) the value was -5.46%; for `CCOc1ccc(N(CC(=O)Nc2c(C)n(C)n(-c3ccccc3)c2=O)S(=O)(=O)c2ccc(Cl)s2)cc1`, 2.7%; for `C=CCn1c2ccccc2c2nnc(SCc3[nH]c(=O)[nH]c3C(=O)CCCCC(=O)OCC)nc21`, 43.2% (active).
In the case of `Nc1[nH]c(/C=C2/CCCCC2n2[nH]c(=O)n(-c3ccccc3)c2=O)c(Cc2ccccc2)[n+]1Cc1ccccc1` (stereo not drawn) it was 3.55%; in that of `COc1ccc(CN2C/C(=C/c3ccccc3)N3C(=O)C[C@@H](c4ccccc4)N=C23)c(OC)c1`, -1.46%; in that of `COc1ccc(CNC(=O)C(C)NCc2ccccc2Cl)cc1` (stereo not drawn), -0.38%.
`CC(C)Cn1c(N)c(C(=O)NCc2cccs2)c2nc3ccccc3nc21`: the inhibition was 23.8% (active).
For `FC(F)(F)c1cccc(Cn2ccc3ccc(-c4ccc5ccn(Cc6ccccc6)c5c4)cc32)c1` the value was 3.37%; for `CCn1c2ccccc2c2cc(NC(=O)CSc3nnc(-c4ccccc4)n3-c3ccc(C)cc3)ccc21`, 0.64%; for `O=C(CSc1nc2ccccc2n1Cc1ccccc1)NNC(=S)Nc1ccccc1`, 5.2%.
In the case of `COC(=O)[C@@]12CCCCC=C1N(CCc1ccc(Cl)cc1)C(=O)[C@H]2CC(=O)NCc1ccc(OC)c(OC)c1` it was 2.21%.
For `COc1cc(CCC(=O)OCC(=O)Nc2cccc(S(N)(=O)=O)c2)cc(OC)c1OC` the value was -0.51%; for `C#CCNC(=O)C[C@H]1C[C@@]2(C(=O)OC)C(=C[C@H](C(C)C)O[C@@H]2C2CC2)N(Cc2ccco2)C1=O`, 0.25%; for `C[C@@H]1COc2cccc(N3CCCC3)c2S(=O)(=O)N1C`, -1.59%.
Consider `CSc1ccc(C=Nn2c(-c3ccc(F)cc3)n[nH]c2=S)cc1`, for which the inhibition was 1.18%.

Usually inhibition stands for the change of the read-out against control, counted positive when it falls.
